# Data as given in PubChem BioAssay.
# Activity calls are given as the source filed them. Unless noted, how the calls were made is not given here.
# Key:
# [1] = A549 cell viability effects, profiling panel, calcein-AM fluorescence, 48 h, basal (AID 1162); conditions: higher = more signal; further: test concentration not given here
# [2] = adipocyte viability effects, profiling panel, cell-based, 3T3-L1 adipocytes, calcein-AM fluorescence, 48 h, basal (AID 1163); conditions: 3T3-L1 adipocytes viability, higher = more signal; further: test concentration not given here
# [3] = HepG2 cell viability effects, profiling panel, calcein-AM fluorescence, 48 h, basal (AID 1164); conditions: higher = more signal; further: test concentration not given here
# [4] = MM1S cell viability effects, profiling panel, calcein-AM fluorescence, 48 h, basal (AID 1165); conditions: higher = more signal;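 further: viability of MM1S multiple myeloma cells under basal unstimulated conditions; test concentration not given here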
# [5] = basal RPMI8226 viability, no added stimulus, profiling panel, cell-based, calcein-AM fluorescence, 48 h, PK04 Diversity Set (AID 1166); conditions: RPMI8226 myeloma viability, higher = more signal;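 further: cells grown under basal conditions without added stimulus; test concentration not given here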
# [6] = basal HepG2 mitochondrial membrane potential changes, profiling panel, cell-based, JC-1 fluorescence, 24 h, 100 nL compound (AID 1167); conditions: higher = more signal; further: test concentration not given here
# [7] = basal 3T3-L1 adipocyte mitochondrial potential changes, profiling panel, cell-based, JC-1 fluorescence, 3T3-L1 adipocytes, 24 h, 100 nL compound (AID 1168); conditions: JC-1 mitochondrial fluorescence, higher = more signal, called active from +8 up or from −8 down; further: test concentration not given here
# [8] = basal RPMI8226 mitochondrial membrane potential changes, profiling panel, cell-based, JC-1 fluorescence, 24 h, 100 nL compound (AID 1169); conditions: RPMI8226 myeloma, JC-1 mitochondrial potential fluorescence, higher = more signal; further: test concentration not given here
# [9] = basal MM1S mitochondrial membrane potential changes, profiling panel, cell-based, JC-1 fluorescence, 24 h, 100 nL compound (AID 1170); conditions: higher = more signal; further: test concentration not given here
# [10] = A549 lung cancer cell viability effects, profiling panel, resazurin fluorescence, 24 h, PK04 Diversity Set (AID 1171); conditions: higher = more signal, called active from +8 up or from −8 down; further: test concentration not given here
# [11] = HepG2 liver cancer cell viability effects, profiling panel, resazurin fluorescence, 24 h, PK04 Diversity Set (AID 1172); conditions: higher = more signal; further: test concentration not given here
# [12] = basal S. cerevisiae growth modulation, no modifier, primary screen, OD600, strain BY4716, 24 h, basal condition (AID 1173); conditions: OD600, 24 h, higher = more signal, called active from +8 up or from −8 down
# [13] = MM1S myeloma cell viability, profiling panel, resazurin fluorescence, basal, 24 h, PK04 Diversity Set (AID 1174); conditions: higher = more signal, called active from +8 up or from −8 down;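 further: MM1S multiple myeloma cell line; test concentration not given here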
# [14] = target: Dihydroorotate dehydrogenase (quinone), mitochondrial (Plasmodium falciparum (isolate 3D7)) (UniProt Q08210); assay: PfDHODH enzyme inhibitors, primary screen, biochemical, C-terminal His tag, absorbance 600 nm (AID 1175); conditions: DCIP absorbance 600 nm, higher = more signal, called active from +8 up or from −8 down;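 further: recombinant parasite enzyme with a five histidine tag at its C terminus; test concentration not given here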
# Sequence of Dihydroorotate dehydrogenase (quinone), mitochondrial (Plasmodium falciparum (isolate 3D7)) (Q08210 whole entry, looked up): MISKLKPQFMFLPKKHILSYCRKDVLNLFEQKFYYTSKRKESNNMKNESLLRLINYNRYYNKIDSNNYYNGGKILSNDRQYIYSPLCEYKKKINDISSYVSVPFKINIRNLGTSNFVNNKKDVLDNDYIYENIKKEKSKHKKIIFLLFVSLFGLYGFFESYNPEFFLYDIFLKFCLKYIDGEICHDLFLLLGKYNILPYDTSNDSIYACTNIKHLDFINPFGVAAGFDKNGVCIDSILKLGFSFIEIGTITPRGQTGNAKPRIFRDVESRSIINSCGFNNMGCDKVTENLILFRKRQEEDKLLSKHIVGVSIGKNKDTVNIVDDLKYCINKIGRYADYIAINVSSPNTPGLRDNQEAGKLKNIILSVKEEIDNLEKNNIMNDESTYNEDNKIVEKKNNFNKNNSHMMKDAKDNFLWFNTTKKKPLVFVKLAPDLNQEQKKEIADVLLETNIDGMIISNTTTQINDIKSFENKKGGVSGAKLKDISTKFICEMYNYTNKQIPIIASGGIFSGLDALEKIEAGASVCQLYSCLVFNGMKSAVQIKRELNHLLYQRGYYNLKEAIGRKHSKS
# [15] = P. aeruginosa biofilm formation inhibitors, primary screen, strain PAO1, LB-PBS medium, absorbance 600 nm (AID 1176); further: test concentration not given here; conditions: P. aeruginosa PAO1 growth/biofilm, A600, 12 h; higher = more signal
# [16] = S. cerevisiae RM11-1a growth modifiers, primary screen, strain RM11-1a, OD600, basal, 24 h (AID 1177); conditions: OD600, 24 h, higher = more signal, called active from +8 up or from −8 down;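 further: cultures grown under basal conditions with no added stressor; test concentration not given here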
# [17] = E. coli acrAB mutant growth effects, primary screen, E. coli filamentation inducers, strain DRC39, OD650, 24 h (AID 1178); conditions: higher = more signal, called active from +8 up or from −8 down;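 further: growth measured as culture turbidity by optical density at 650 nm; test concentration not given here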
# [18] = E. coli acrAB mutant growth effects, primary screen, E. coli filamentation inducers, strain DRC39, OD650, 48 h (AID 1179);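 further: screen aims at cell division blockers that make cells filament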; conditions: E. coli DRC39 delta-acrAB growth, higher = more signal, called active from +8 up or from −8 down
# [19] = RPMI8226 myeloma cell viability, profiling panel, resazurin fluorescence, basal, 24 h, PK04 Diversity Set (AID 1180); conditions: higher = more signal;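 further: RPMI8826 multiple myeloma cell line at 5000 cells per well; test concentration not given here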
# [20] = target: E3 ubiquitin-protein ligase XIAP (Homo sapiens) (UniProt P98170); assay: XIAP binders, primary screen, biophysical, small-molecule microarray, fluorescence 635 nm (AID 1181); conditions: small-molecule microarray binding, higher = more signal;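 further: score merges 667 nm emission and signal to noise over triplicate slides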
# Sequence of E3 ubiquitin-protein ligase XIAP (Homo sapiens) (P98170 whole entry, looked up): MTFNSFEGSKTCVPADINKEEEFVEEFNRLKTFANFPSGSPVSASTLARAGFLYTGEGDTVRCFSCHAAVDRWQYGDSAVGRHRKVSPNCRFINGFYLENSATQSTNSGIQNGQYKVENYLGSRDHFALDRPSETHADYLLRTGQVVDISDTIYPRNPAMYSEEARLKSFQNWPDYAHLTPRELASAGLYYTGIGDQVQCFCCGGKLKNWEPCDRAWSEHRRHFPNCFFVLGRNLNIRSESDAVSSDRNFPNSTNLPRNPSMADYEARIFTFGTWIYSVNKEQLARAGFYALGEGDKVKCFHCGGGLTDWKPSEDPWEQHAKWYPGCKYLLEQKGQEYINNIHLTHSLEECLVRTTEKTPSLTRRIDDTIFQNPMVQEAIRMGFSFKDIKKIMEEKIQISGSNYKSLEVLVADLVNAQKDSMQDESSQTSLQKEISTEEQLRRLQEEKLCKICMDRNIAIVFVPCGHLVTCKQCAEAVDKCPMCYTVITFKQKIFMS
Structure (SMILES),z-score [1],z-score [2],z-score [3],z-score [4],z-score [5],z-score [6],z-score [7],z-score [8],z-score [9],z-score [10],z-score [11],z-score [12],z-score [13],composite z-score [14],z-score [15],z-score [16],z-score [17],z-score [18],z-score [19],composite z-score [20]
CCOC(=O)[C@H]1C/C=C/C[C@H](C(=O)OCC)C(=O)O[C@H]2[C@@H](OC)O[C@H](CO)[C@@H](OC(=O)Nc3ccc4c(c3)OCO4)[C@@H]2OC1=O,-2.58,-0.256,-5,-3.35,-4.14,-3.1,1.56 (inactive),-0.975,-1.75,-5 (inactive),-4.19,0.273 (inactive),-6.98 (inactive),0.0446 (inactive),1.2 (inactive),1.06 (inactive),1.03 (inactive),1.53 (inactive),-6.84,-0.102
C=CC[C@@]1(C(=O)NCC(O)CO)N=C(c2ccc(OCCCO)cc2)O[C@@H]1c1ccccc1N=[N+]=[N-] (stereo not given in full),-0.112,1.37,-0.805,-0.494,-1.14,0.582,-0.343 (inactive),-0.164,-1.17,0.695 (inactive),0.896,-0.965 (inactive),-0.12 (inactive),-0.269 (inactive),-0.0709 (inactive),0.0157 (inactive),1.69 (inactive),1.29 (inactive),-0.274,0.0049
C=CCC(OC(C)=O)[C@@H]1[C@@H](N(Cc2ccc(-c3ccccc3)cc2)C(=O)Cc2ccc(F)cc2)c2cc(OCCCO)ccc2N1C(=O)c1ccc2ccccc2n1 (stereo not given in full),1.07,0.203,1.14,-2.11,0.246,2.97,0.25 (inactive),-0.359,1.7,1.37 (inactive),1.29,-0.186 (inactive),1.08 (inactive),-0.203 (inactive),-0.619 (inactive),-0.452 (inactive),0.918 (inactive),0.761 (inactive),0.893,0.103
COCCOC(=O)N1C(=O)[C@@]2(c3cc(C#CCC(C(=O)OC)C(=O)OC)ccc31)[C@H](C(=O)N1CCN(c3ncccn3)CC1)[C@H]1C(=O)O[C@H](c3ccccc3)[C@H](c3ccccc3)N1[C@@H]2c1ccc(OCCO)cc1,1.68,1.02,0.674,0.65,1.21,-0.656,1.86 (inactive),-0.303,-1.16,0.665 (inactive),1.36,0.539 (inactive),0.724 (inactive),-0.432 (inactive),3.48 (inactive),1.84 (inactive),0.272 (inactive),0.106 (inactive),1.32,0.0838
[N-]=[N+]=Nc1ccccc1C[C@]1(C(=O)NCCN2CCOCC2)N=C(c2ccc(OCCCO)cc2)O[C@H]1c1ccccc1,-0.0454,0.0937,-0.256,-0.0793,-0.26,0.771,0.00214 (inactive),-0.309,-0.777,1.24 (inactive),0.224,-3.1 (inactive),-0.359 (inactive),-0.0351 (inactive),0.565 (inactive),-0.52 (inactive),0.148 (inactive),-0.338 (inactive),-0.554,0.0679
CN1C=C(C(=O)OCCS(C)(=O)=O)C(C(=O)OCCS(C)(=O)=O)=CC(CCCO)=CC1C1CC1 (stereo not given),-0.731,0.197,1.23,0.509,0.535,0.838,0.448 (inactive),0.326,-1.09,0.129 (inactive),0.427,-2.11 (inactive),-0.16 (inactive),-1.23 (inactive),-0.353 (inactive),-0.558 (inactive),1.38 (inactive),1.29 (inactive),0.0101,-0.366
O=C(NCc1ccccc1)[C@]1(CCS(=O)(=O)c2ccccc2)N=C(c2ccc(OCCCO)cc2)O[C@@H]1c1ccccc1,-0.649,0.0335,-0.708,-0.478,-0.651,1.24,0.499 (inactive),-0.762,-1.75,-0.704 (inactive),0.0669,1.08 (inactive),-0.866 (inactive),-0.549 (inactive),0.0937 (inactive),1.91 (inactive),0.79 (inactive),1.05 (inactive),0.253,0.323
COCCCNC(=O)[C@@]1(c2ccc([N+](=O)[O-])cc2)CC(=O)N(CC23CC4CC(CC(C4)C2)C3)[C@@H]1c1ccc(CO)cc1,-0.995,0.109,0.198,-1.93,-2.42,0.461,-0.381 (inactive),0.0554,-0.784,-0.968 (inactive),-1.04,-0.67 (inactive),-1.62 (inactive),0.431 (inactive),0.981 (inactive),-0.24 (inactive),0.788 (inactive),0.351 (inactive),-1.96,0.0374
O=C1O[C@@H](c2ccccc2)[C@@H](c2ccccc2)N2[C@@H](c3ccccc3OCCO)[C@]3(C(=O)Nc4ccc(C#CC5(O)CCCCCC5)cc43)[C@@H](C(=O)Nc3nc4ccccc4s3)[C@H]12,-1.49,0.601,-3,-3.22,-4.17,-2.67,2.71 (inactive),-0.863,-1.41,-1.34 (inactive),-0.592,0.193 (inactive),-3.35 (inactive),0.18 (inactive),2.5 (inactive),1.86 (inactive),-0.994 (inactive),-1.19 (inactive),-4.98,0.0077
